Source: PubChem
Hsp70 activator: transcriptional activators of Hsp70; HeLa Hsp70 promoter luciferase reporter, luminescence; scaled: vehicle 0, proteasome-inhibitor control 100%; 0.04% of 200,000 active; activation, % at 10 µM;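 active = activation above the mean across all tested compounds plus 3 SD, cutoff set per campaign, cut at about 5.5% in these data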;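 also: 100% = MG132 at 30 µM as the positive control and 0% = DMSO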
Wee1 stabilizer: blocks degradation of human Wee1 kinase | P30291 | HeLa Luc-Wee1K328M stability, luciferase luminescence; 100% = proteasome inhibitor MG132 effect | reporter increase, % at 5 µM | 1.2% of 220,000 active;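 active = activation above the mean of all tested compounds plus 3 SD, set per screening run, cut at about 8.8% in these data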;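 also: cells exposed to compound for 20 h before luminescence read; 0% = DMSO alone and 100% = MG132 at 30 µM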
Target sequence (P30291 whole entry K328M): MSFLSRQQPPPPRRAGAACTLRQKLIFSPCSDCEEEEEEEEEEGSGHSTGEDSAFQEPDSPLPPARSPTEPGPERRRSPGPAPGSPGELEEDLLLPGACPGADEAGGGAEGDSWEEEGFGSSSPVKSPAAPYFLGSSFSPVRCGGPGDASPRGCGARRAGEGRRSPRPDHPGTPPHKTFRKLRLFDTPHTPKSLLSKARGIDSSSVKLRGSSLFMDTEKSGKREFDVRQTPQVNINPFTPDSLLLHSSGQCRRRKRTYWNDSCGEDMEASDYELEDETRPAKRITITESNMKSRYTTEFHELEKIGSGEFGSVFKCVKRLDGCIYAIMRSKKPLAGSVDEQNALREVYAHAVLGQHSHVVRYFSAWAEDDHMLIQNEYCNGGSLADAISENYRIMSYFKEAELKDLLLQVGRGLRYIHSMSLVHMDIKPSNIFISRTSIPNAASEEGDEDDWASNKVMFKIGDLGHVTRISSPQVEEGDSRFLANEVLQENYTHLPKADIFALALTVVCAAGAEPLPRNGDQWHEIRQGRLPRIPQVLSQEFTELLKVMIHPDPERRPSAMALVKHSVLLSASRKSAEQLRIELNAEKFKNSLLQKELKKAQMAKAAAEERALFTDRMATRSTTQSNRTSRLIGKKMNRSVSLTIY
NF-kB neuron act: compounds increasing NF-kB expression in human neuronal cells | AID 1239 | fold change at 12.5 µM | NF-kB reporter expression; active compounds read high | 1.6% of 190,000 active; in the data active = fold change above about 3.3
APP 5'UTR act: APP 5'UTR luciferase reporter activation. SH-SY5Y APP 5'UTR luciferase reporter, luminescence; zero percent = DMSO vehicle wells. activation, % at 2 µM. 1% of 190,000 active;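 active = activation above a set limit, based on mean plus 3 SD of controls, cut at about 140% in these data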
STAT1 act: activators of IFN-gamma induced STAT1 signaling; 2.6% of 200,000 active; activation (% of control), % at 5.5 µM; AID 932; NIH 3T3 STAT1-luciferase reporter, luminescence; 100% = IFN-gamma alone, no compound;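 active = activation above the screen-wide mean activation plus 3 SD, cut at about 130% in these data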;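 also: raw ratio to IFN-gamma control signal so 100% means no change and 0% no light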
APP transl inh: APP translation inhibition. inhibition, % at 2 µM. AID 1285. SH-SY5Y APP 5'UTR-luciferase reporter, luminescence. 0.82% of 190,000 active;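 active = inhibition above a set limit, derived from the sample mean plus 3 SD, cut at about 45% in these data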
Active calls of the source: *; nt = no result given. Shown are actives, neighbours in structure and some others; about 4.8% of the full set was active somewhere.

SMILES | Hsp70 activator | Wee1 stabilizer | NF-kB neuron act | APP 5'UTR act | STAT1 act | APP transl inh
O=C(CSC(=S)N1CCCCC1)c1ccccc1 | 0 | -1 | 3.3* | 242* | 73 | -242
O=C(O)CCS(=O)(=O)c1cc(Br)cc2c1N(C(=O)C1CC1)CC2 | 0 | -2 | 1.1 | 20 | 100 | -20
O=C(Nc1ccccc1)N1CCCC2CCCCC21 (configuration not stated) | 1 | 2 | 2 | 32 | 131* | -32
C/C(N)=C(/C#N)C(=O)CSc1nnc(Nc2ccccc2C)s1 | 0 | -5 | 0.95 | -4 | 110 | 4
Nc1ccc(-c2nc3ccc(N)cc3[nH]2)cc1 | 0 | -1 | nt | 16 | 127 | -16
Cc1cc(Br)ccc1OCC(=O)N1CCCCCC1 | 0 | 0 | 1.1 | 12 | 94 | -12
COC(=O)c1sccc1NC(=O)CC1C(=O)NCCN1C(=O)Nc1cc(Cl)ccc1OC (configuration not stated) | nt | 8.9* | nt | nt | nt | nt
Cc1ccc(NC(=O)n2ccc(-c3ccc(-n4ccnc4)cc3)n2)cc1 | 0 | 1 | 2.3 | 97 | 135* | -96
N#Cc1ccc(-c2ccc(F)cc2)nc1Oc1ccc(F)cc1 | 1 | -1 | 1.3 | 7 | 92 | -7
COc1ccc(N=C2NC(=O)S/C2=C\c2ccc(N(C)C)cc2)cc1 | 0 | -1 | 1.6 | 23 | 132* | -23
NNc1nc2ccc(F)cc2s1 | 0 | 3 | 2.1 | 104 | 150* | -104
O=C(Nc1ccc(C(=O)O)cc1)/C(=C/c1ccc2c(c1)OCO2)NC(=O)c1cccc(Br)c1 | 0 | -1 | 1.3 | -26 | 97 | 26
CCOC(=O)Cn1cc(C(=O)C(C)(C)C)c2ccccc21 | 0 | -1 | 1.1 | -6 | 102 | 6
O=C1NCCCC1C(=O)N/N=C/c1ccc(Cl)cc1 (configuration not stated) | nt | 7 | nt | nt | nt | nt
CCOC(=O)N/N=C1\CCc2ccccc21 | 0 | 0 | 1.9 | 63 | 109 | -63
CC1CCN(c2nc(-c3ccc(F)cc3)cc(C(F)(F)F)n2)CC1 | 0 | -2 | 1.6 | -19 | 98 | 20
COc1ccc(NC(=O)Cc2cccc(F)c2)cc1S(=O)(=O)Nc1ccccc1Cl | nt | -1 | nt | nt | nt | nt
CC(C)(C)c1ccc(NC(=O)COc2ccc(-n3ccnc3)cc2)cc1 | 0 | 2 | 0.34 | 9 | 110 | -9
O=C(Nc1ccc2oc(-c3ccccc3)nc2c1)c1cccnc1 | 0 | 0 | 1.1 | 53 | 113 | -53
Cn1c(SCc2ccc(C#N)cc2Cl)nc2ccccc21 | 0 | 4 | 5.3* | 187* | 145* | -187
O=C(c1ccco1)n1c(=S)nc2ccccn21 | 0 | 3 | 5.4* | 87 | 144* | -87
Cc1ccc(C)c(N=Nc2nc3ccccc3n2C)c1 | 0 | 4 | 3.9* | 161* | 126 | -161
O=C(CCc1ccc(S(=O)(=O)NC2CCCCC2)cc1)NCc1cccnc1 | 0 | -1 | 1.3 | 5 | 106 | -5
Cn1cnc([N+](=O)[O-])c1Sc1ccc(Br)cc1 | 0 | -3 | 1.6 | 7 | 100 | -7
O=C(Cn1nc(-c2ccc(Cl)cc2)ccc1=O)N1CCN(c2ccccc2)CC1 | 0 | 0 | 0.82 | 9 | 99 | -9
SMILES | Hsp70 activator | Wee1 stabilizer | NF-kB neuron act | APP 5'UTR act | STAT1 act | APP transl inh
CSc1ccc(-c2cc(=O)c3ccccc3o2)cc1 | 1 | 8 | 3.1 | 142* | 134* | -142
Cc1ccc(S(=O)(=O)C2(C(=O)Nc3ccc4c(c3)OCO4)CC2)cc1 | 0 | -1 | 0.99 | -2 | 97 | 2
FC(F)(F)c1cccc(N2CCC(N=CN3CCCCCC3)=N2)c1 | 0 | 4 | 1.2 | 15 | 110 | -16
Cc1csc(Nc2ccc(C(=O)O)cc2)n1 | nt | -4 | nt | nt | nt | nt
CC(C)C(=O)Nc1ccc2nn(-c3ccccc3)nc2c1 | 0 | 4 | 1.1 | 234* | 116 | -234
Cc1ccc(-n2nc3ccc(NC(=S)NC(=O)/C=C/c4ccco4)cc3n2)cc1 | 0 | 1 | 1.5 | 18 | 127 | -18
CC[n+]1c(/C=C/Nc2ccccc2)sc2ccccc21 | 0 | -1 | 0.7 | 14 | 88 | -14
Cc1cc(SCC(=O)Nc2cccc(S(=O)(=O)NC3=NCCCCC3)c2)c(C)cc1Br | 0 | -2 | 3.4* | 14 | 100 | -14
O=C(Nc1sc2c(c1C(=O)c1ccccc1)CCCC2)c1cccnc1 | -1 | -2 | 0.79 | -2 | 97 | 2
COc1ccc(Nc2nc3ccc(OC)cc3s2)cc1 | 0 | -2 | 2.5 | 39 | 130* | -39
Cn1c(Cl)cnc1C1CC(=O)c2cc(Cl)ccc2O1 (configuration not stated) | 1 | -2 | 4.7* | -27 | 103 | 27
Cc1cc(C)cc(-n2c(C)cc(/C=N\NC(=O)COc3cccc4cccnc34)c2C)c1 | 0 | 4 | 0.49 | 16 | 107 | -16
C=CCNC(=S)NCC1COc2ccccc2O1 (configuration not stated) | 0 | 1 | 1.1 | -8 | 102 | 8
Cc1cc(N/C=C/C(=O)c2cccs2)ccc1F | 0 | 1 | 7.6* | 178* | 122 | -178
O=C(CCc1ccccc1)Nc1ccc2ccccc2n1 | 0 | 4 | 5.3* | 140* | 149* | -140
Cc1cccc(/C(N)=N/OC(=O)c2cccnc2)c1 | 0 | -2 | 2.6 | 149* | 133* | -149
CCCC(=O)NC(c1ccc2c(c1)OCO2)c1cc(Cl)c2cccnc2c1O (configuration not stated) | 0 | -2 | 1.3 | -75 | 106 | 75*
COCCNC(=S)N/N=C(\C)c1ccccc1O | 0 | -1 | 15* | -79 | 102 | 79*
O=C(CN1CCCC1)Nc1ccc(Oc2ccc(NC(=O)CN3CCCC3)cc2)cc1 | 0 | 1 | 0.95 | 2 | 93 | -2
COc1ccc2c(c1)C(C)=CC(C)(C)N2S(=O)(=O)c1ccc(Br)cc1 | 0 | 0 | 3 | -93 | 92 | 93*
O=C(O)CC1S/C(=N/N=C/C=C/c2ccccc2[N+](=O)[O-])NC1=O (configuration not stated) | 0 | -2 | 1.3 | -2 | 100 | 2
Cn1c(SCc2nc3ccccc3n2CCO)nc2ccccc21 | 0 | -1 | 1 | -9 | 90 | 9
C=CCN(CC=C)c1cnn(-c2nc3ccccc3[nH]2)c(=O)c1Cl | 0 | 2 | 2.8 | 142* | 122 | -142
O=C(CCS(=O)(=O)c1cccs1)Nc1ccc(C(=O)NCc2cccs2)cc1 | 0 | -2 | 0.89 | 9 | 103 | -9
Cc1[nH]c2ccccc2c1C(=O)CSC(=S)N1CCCCC1 | 0 | 0 | 1.9 | 53 | 144* | -53
COc1cc(NC(=O)C/C(C)=N/NC(=O)c2cccs2)c(OC)cc1Cl | 0 | 3 | 1.3 | 171* | 139* | -171
Cc1ccc(C(=O)COC(=O)c2cccc(NC(=O)c3ccc([N+](=O)[O-])cc3[N+](=O)[O-])c2)cc1 | 0 | -2 | 3 | 164* | 61 | -164
